Measurements: PMC5540273 (PLoS ONE, 2017)

test system: MKK7; settings: concentration: 1 μM,replicates: in singlicate; n = 1
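Also: KINOMEscan kinase panel screen.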

Row | SMILES | %Inh [%]
1 | Cl.Oc1cc(-c2nc(-c3ccccc3)[nH]c2-c2ccncc2)ccc1Cl [SB-386023] | 10
2 | Cc1cc(C(=O)Nc2ccc(Oc3ccc4nc(NC(=O)C5CC5)cn4n3)cc2)nn1-c1ccccc1 | 0
3 | O=C(NCCNc1ccnc(NCc2ccc(F)cc2)n1)c1cc2ccccc2s1 [GSK1379944] | 26
4 | C[C@@H](Oc1cc(-c2cnn(C3CCNCC3)c2)cnc1N)c1c(Cl)ccc(F)c1Cl | 0
5 | CNC(=O)c1ccccc1Sc1ccc2c(/C=C/c3ccccn3)n[nH]c2c1 | 0
6 | C=CC(=O)Nc1cc2c(Nc3ccc(F)c(Cl)c3)ncnc2cc1OCCCN1CCOCC1 [GW781483] | 62
7 | CC(C)Nc1cc(-c2ccc3c(N)n[nH]c3c2)nc(N)n1 [GSK2221681] | 0
8 | Nc1nc(Nc2ccccc2)cc(-c2ccc3c(N)n[nH]c3c2)n1 [GSK2225749] | 0
9 | CN(C)CC(O)COc1ccc(Nc2nccc(-c3cnn4nc(N5CCOCC5)ccc34)n2)cc1 (stereo not drawn) [GW767488] | 0
10 | Cc1cc2cn[nH]c2cc1-c1cccc2c(N)c(C(N)=O)nnc12 | 27
11 | O=C(NCCCN1CCOC1=O)c1cnc(NCc2cc(Cl)ccc2Cl)nc1NC1CCCC1 | 0
12 | CCn1c(-c2nonc2N)nc2c(C#CC(C)(C)O)nc(OCCN)cc21.Cl.Cl [GSK902056] | 0
13 | Cc1n[nH]c2ccc(-c3cc(OC[C@@H](N)Cc4ccccc4)cnc3-c3ccoc3)cc12.O=C(O)C(F)(F)F.O=C(O)C(F)(F)F [GSK507358] | 21
14 | CN(C)CCOc1ccc(-c2cc(-c3c[nH]nc3-c3ccccn3)ccn2)cc1 [GW835314] | 13
15 | Cl.Cl.NC[C@H](CC1CCCCC1)NC(=O)c1cc(Br)c(-c2ccnc3[nH]ccc23)s1 [GSK1581427] | 0
16 | CC(C)N1C(=O)Cc2cc(Nc3ncc(C(F)(F)F)c(NCc4cccc(S(C)(=O)=O)c4)n3)ccc21 | 2
17 | NC(=O)c1cc(-c2ccccc2)cc2c(C3CCNCC3)c[nH]c12 [GSK301362] | 18
18 | Cc1ccc2c(-c3ccncc3)c(-c3ccc(F)cc3)nn2c1.Cl [GW461484] | 0
19 | COc1ccc(C[C@@H](CN)NC(=O)c2cc(Br)c(-c3ccnc4[nH]ccc34)s2)cc1.Cl.Cl [GSK1389063] | 82
20 | Cl.Cl.Nc1nc(-c2ccc3c(N)n[nH]c3c2)cc(N2CCCC(NC(=O)c3ccccc3)C2)n1 (stereo not drawn) [GSK2286775] | 0
21 | CCN(CC)CCOc1ccc(Nc2ncc3cc(-c4c(Cl)cccc4Cl)c(=O)n(C)c3n2)cc1 [SB-601273] | 11
22 | CCN(CC)CCCCNc1ncc2cc(-c3c(Cl)cccc3Cl)c(NC(=O)NC(C)(C)C)nc2n1 | 0
23 | Cc1ccc(-n2nc(C(C)(C)C)cc2NC(=O)Nc2ccc(OCCN3CCOCC3)c3ccccc23)cc1 [GW839464] | 0
24 | C[C@@H]1CCN(C(=O)CC#N)C[C@@H]1N(C)c1ncnc2[nH]ccc12 | 0
25 | C[C@H]1Oc2cc(cnc2N)-c2c(nn(C)c2C#N)CN(C)C(=O)c2ccc(F)cc21 | 0
26 | Cc1occc1-c1nc(N)c(OC[C@@H](N)Cc2c[nH]c3ccccc23)cc1-c1cc2c(C)n[nH]c2cn1 [GSK1660450] | 0
27 | Cl.Cl.NC[C@H](Cc1ccc(C(F)(F)F)cc1)NC(=O)c1cc(Br)c(-c2ccnc3[nH]ccc23)s1 [GSK1487252] | 0
